Our source for the Potency and activity change, negative = inhibition values is PubChem BioAssay (NCATS).

Records with an inconclusive call do not appear. A call without a number means that no potency is given here. Active and inactive are the calls of the source. Calls come from the whole dose curve; as a rule, active = well fitted inhibition curve with a large enough effect; inconclusive = small, poorly fitted or top-dose-only effect; inactive = flat fitted curve, though single readings scatter.

The target of this assay is Phospholipid hydroperoxide glutathione peroxidase GPX4 (Homo sapiens) (UniProt P36969). Nature of the assay: Primary qHTS Assay for Inhibitors of Recombinant Selenoprotein Glutathione Peroxidase 4 (GPX4) (AID 1845192). Note: nearly all actives have a fitted effect of over 65% in size. Particulars: recombinant GPX4, GR-coupled NADPH fluorescence, 15 min; series mostly up to 50 µM. The method, boiled down: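 NADPH consumption followed by fluorescence at 340/450 nm, t=0 and after 15 min at room temperature. Reaction started with cumene hydroperoxide (0.5 mM final) after 30 min compound–GPX4 preincubation; final 200 nM GPX4, 100 nM GR, 1 mM GSH, 0.5 mM NADPH.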
Sequence of Phospholipid hydroperoxide glutathione peroxidase GPX4 (Homo sapiens) (P36969 whole entry, looked up): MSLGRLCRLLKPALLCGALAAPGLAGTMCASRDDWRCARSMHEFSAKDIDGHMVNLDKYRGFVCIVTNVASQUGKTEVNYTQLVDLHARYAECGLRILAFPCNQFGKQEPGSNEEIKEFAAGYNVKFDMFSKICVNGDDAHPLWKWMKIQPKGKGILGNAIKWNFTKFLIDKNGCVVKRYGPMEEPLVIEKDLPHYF
A general note: Quantitative high-throughput screening tests each substance at several concentrations.
As for `O=C(N1CCOCC1)N1CCN(c2ccc(Cl)cc2)CC1`, the Potency result was “inactive”.

As to `C=C1[C@@H]2CC[C@@]3(C)[C@H](c4ccoc4)OC(=O)C[C@]13O[C@H]1CC(=O)C(C)(C)[C@H](C(OC(C)=O)C(=O)OC)[C@]12C` (stereo not given in full), the Potency result is “inactive”.

In the case of `CCOc1ccccc1-n1c(C(C)N2CCN(C(=O)COc3ccc(Cl)cc3)CC2)nc2ccccc2c1=O` (stereo not given), the Potency result is “inactive”.

As for `CN1C(=O)c2ccccc2NC(=O)C1Cc1ccccc1` (stereo not given), the Potency entry is “inactive”.

`COC1=CC(=O)O[C@@H](/C=C/c2ccccc2)C1`: the Potency entry is “inactive”.

`O=C(O)c1ccnc2cc(C(OCCN3CCCCC3)c3ccccc3Cl)[nH]c12` (stereo not given): the Potency entry was “inactive”.

Consider `C=CC(C)(O)CC/C=C(\C)C(=O)O[C@H]1[C@H](O)[C@@H](CO)O[C@@H](OC(=O)[C@]23CCC(C)(C)CC2C2=CCC4[C@@]5(C)CC[C@H](O[C@@H]6O[C@H](CO[C@@H]7OC[C@H](O)[C@H](O)[C@H]7O[C@@H]7OC[C@@H](O)[C@H](O)[C@H]7O)[C@@H](O)[C@H](O)[C@H]6O)C(C)(C)C5CC[C@@]4(C)[C@]2(C)CC3)[C@@H]1OC1OC(C)C(O[C@@H]2OC[C@@H](O)[C@H](O[C@@H]3OC[C@@H](O)[C@H](O)[C@H]3O)[C@H]2O)C(O)C1O` (stereo not given in full), for which the activity change, negative = inhibition is 0.212% [at 9.73 µM] (inactive).

In the case of `CC(C)=C1CC[C@]23CO[C@H](C2)[C@@](O)(C(=O)O)CCC13` (stereo not given in full), the Potency result is “inactive”.

Take `CN1CCC[C@@H]1Cc1c[nH]c2ccc(Nc3ncccc3[N+](=O)[O-])cc12`: the Potency result was “inactive”.

As for `CO[C@@H]1[C@H](O)[C@@H](O[C@@H]2C[C@H]3CC[C@@H]4C(CC[C@]5(C)[C@@H](C6=CC(=O)OC6)CC[C@]45O)[C@@]3(C)[C@H](O)C2)O[C@H](C)[C@@H]1O[C@@H]1O[C@H](CO)[C@@H](O)[C@H](O)[C@H]1O` (stereo not given in full), the Potency entry was “inactive”.
